Bioassay records from PubChem BioAssay.
Most compounds without a hit are left out; they make up all but 0.41% or so of the library.
GLA spleen mod – inhibitors or activators of human alpha-galactosidase in spleen homogenate; P06280; human spleen homogenate, 4MU-alpha-Gal fluorescence, 40 min; Potency, µM (series often up to 80 µM), inactives show at the highest dose activity change, negative = inhibition, most hits filed as inhibitors; actives 0.008% (n = 240,000); AID 2107;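 further: potency means the concentration at half of the fitted maximal effect; 0% = enzyme with vehicle and -100% = no enzyme basal signal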
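Human spleen homogenate (1 ug) as enzyme source, 4-methylumbelliferyl-alpha-D-galactopyranoside 1 mM final, citrate/phosphate pH 5.0 with 0.01% Tween-20. Compounds 40 min at 37C, NaOH/glycine stop; fluorescence Ex 365/Em 440, Hill-fit AC50.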
GAA spleen mod – lysosomal alpha-glucosidase (human) modulation | human spleen homogenate, 4-MU-alpha-glucoside fluorescence | Potency, µM (top dose mostly 79.9 µM), inactives show at the highest dose activity change, negative = inhibition, actives largely listed as inhibitors | actives 0.006% (n = 240,000) | AID 2112;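 further: potency means the concentration at half of the fitted maximal effect; 0% = enzyme with vehicle and -100% = no enzyme basal signal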
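AC50 values come from Hill-equation fits of concentration-response data, normalized to no-enzyme and full-activity controls. Enzyme source: 1 ug human spleen homogenate; 1 mM fluorogenic 4-MU glucoside, pH 5.0 citrate buffer, 37 C, 40 min.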
GAA glycogen mod – alters human alpha-glucosidase cleavage of glycogen; P10253; recombinant GAA, glycogen substrate, Amplex Red glucose oxidase fluorescence; Potency, µM (doses to about 76.4 µM), inactives show at the top dose activity change, negative = inhibition, actives largely listed as inhibitors; actives 0.38% (n = 300,000); AID 2100;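 further: potency means the concentration at half of the fitted maximal effect; 0% = full enzyme reaction and -100% = no-enzyme basal signal; the screen sought inhibitors and activators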
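qHTS, 1536-well; enzyme 4 nM final; cpd up to 77 uM; substrate bovine liver glycogen 30 ug; 50 mM citrate/phosphate pH 5.0, 0.01% Tween-20; 37 C, 40 min; Amplex Red detection 45 min RT; Hill fit → AC50.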
GLA inh pH 4.5 – inhibitors of human alpha-galactosidase A at pH 4.5 | 230,000 tested, under 10 active | activity change, negative = inhibition, % at 105 µM | purified enzyme, 4-MU-alpha-Gal fluorescence, pH 4.5 | P06280;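 further: 0% = full activity with enzyme and -100% = basal without enzyme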
Target sequence (P06280 whole entry, looked up): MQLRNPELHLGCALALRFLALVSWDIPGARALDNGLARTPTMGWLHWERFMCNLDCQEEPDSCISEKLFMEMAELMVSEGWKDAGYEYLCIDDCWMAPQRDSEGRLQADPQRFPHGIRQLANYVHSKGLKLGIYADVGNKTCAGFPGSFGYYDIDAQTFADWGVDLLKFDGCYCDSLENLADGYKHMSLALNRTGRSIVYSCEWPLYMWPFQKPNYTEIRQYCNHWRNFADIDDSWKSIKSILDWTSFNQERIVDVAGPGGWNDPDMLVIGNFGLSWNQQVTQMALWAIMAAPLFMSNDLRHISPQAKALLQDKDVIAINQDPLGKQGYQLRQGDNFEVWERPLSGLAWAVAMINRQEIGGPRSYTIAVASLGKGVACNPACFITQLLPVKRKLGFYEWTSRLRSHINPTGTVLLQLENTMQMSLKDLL
N370S GC – inhibitors or activators of N370S glucocerebrosidase for Gaucher disease | N370S GC spleen homogenate, 4MU-glucoside fluorescence | Potency, µM (doses to about 59.4 µM), inactives show at the top dose activity change, negative = inhibition, actives largely listed as inhibitors | actives 0.092% (n = 330,000) | P04062 | AID 2101;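 further: potency means the concentration at half of the fitted maximal effect; 0% = full enzyme activity and -100% = no enzyme basal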
GAA inhib – inhibitors of human lysosomal alpha-glucosidase | Potency, µM (series often up to 76.9 µM), without a hit: at the highest dose activity change, negative = inhibition, most hits filed as inhibitors | actives 0.005% (n = 200,000) | purified human GAA, 4-MU-alpha-glucoside fluorescence | P10253;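 further: potency means the concentration at half of the fitted maximal effect; plate controls were uninhibited enzyme wells for no effect and no-enzyme background for full effect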
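Fluorogenic assay: 4 nM human alpha-glucosidase with 400 uM 4-methylumbelliferyl-alpha-D-pyranoside in 50 mM citrate/phosphate, 0.005% Tween-20, pH 5.0, 20 min at room temperature. Compounds tested up to 77 uM; AC50 from Hill fits.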
* hit, by the source's call; ? = inconclusive; nt = no result given; [ ] = dose if it differs, or a comment. The call rests on the fitted dose curve; in most records, active means well fitted curve in the direction sought with a large enough effect; inconclusive means small, poorly fitted or top-dose-only effect, or another doubt; inactive means no such curve, though single readings can be large; an effect the other way counts as inactive or inconclusive.

SMILES	GLA spleen mod	GAA spleen mod	GAA glycogen mod	GLA inh pH 4.5	N370S GC	GAA inhib
COc1ccc(C(C(=O)NCc2ccccc2)N(C(=O)Cn2nnc3ccccc32)c2cccc(OC)c2)cc1 (configuration not stated)	nt	nt	13%[76.3 µM]	nt	nt	nt
COc1cc2oc(-c3ccc(O)cc3)cc(=O)c2c(O)c1OC	5%	2%	-16%	2	10µM*	nt
O=C1Cc2cc(S(=O)(=O)N3CCN(c4ccc(C(F)(F)F)cc4)CC3)ccc2N1	nt	nt	-25%[76.3 µM]	nt	nt	nt
Cc1cc(C)c(S(=O)(=O)/N=C2\C=CC(=O)C(Cl)=C2)c(C)c1	-3%	-2%	12µM*	0	-1%	?
O=C(Oc1cccc2c(O)cccc12)c1ccccc1	-2%	-2%	28µM*	-6	1%	-11%
N#C/C(=C\c1cc(O)c(O)c(O)c1)C(N)=O	-30%	?	5µM*	-11	-22%	nt
CCOc1ccc(N(CC(=O)NCc2ccc(OC)cc2)S(=O)(=O)c2c(C)[nH]c(=O)[nH]c2=O)cc1	nt	nt	-13%[76.3 µM]	nt	11µM*	nt
O=C(C1=C[C@H](c2ccc(C(F)(F)F)cc2)C[C@H](OCc2ccc(CO)cc2)O1)N1CCN(Cc2ccc3c(c2)OCO3)CC1	6%	-8%	-18%	-24	-29%	nt
COc1ccc(-c2nc(CNS(=O)(=O)c3cccc(F)c3)cs2)cc1	nt	nt	9%[76.3 µM]	nt	nt	nt
Cc1cccc2sc(NNC(=O)C3=COCCO3)nc12	1%	0%	?	1	4%	4%
COC(=O)c1c(NC(=O)COC(=O)CCNS(=O)(=O)c2ccc(NC(C)=O)cc2)sc(C)c1C	nt	nt	nt	nt	8.9µM*	nt
c1ccc(CNc2nc(-c3ccoc3)nc3ccccc23)cc1	-2%	2%	nt	nt	?	nt
Cc1ccc(-c2nc3ccccn3c2Nc2ccc3c(c2)OCCO3)o1	nt	nt	4.5µM*	nt	nt	nt
C/C(=N\N1CCN(C)CC1)c1ccc(Cl)c(Cl)c1	1%	2%	28µM*	5	-2%	4%
Oc1ccc(N2CCN(Cc3nc4ccccc4[nH]3)CC2)cc1	nt	nt	8.9µM*	nt	-3%	nt
CC(C)(C)N1C(=O)[C@H]2[C@@H]3[C@H](O)[C@H](O)CC(=O)[C@H]3CC[C@H]2C1=O	-7%[17.5 µM]	2%[17.4 µM]	nt	nt	5%[12.8 µM]	nt
Clc1cccc(-c2nc3ccccn3c2Nc2ccc3c(c2)OCCO3)c1	nt	nt	4µM*	nt	nt	nt
Cc1ccc(Cn2cc(CCC(=O)NCC(C)c3ccccc3)c3ccccc32)cc1 (configuration not stated)	nt	nt	-15%[76.3 µM]	nt	nt	nt
Nc1cc(S(=O)(=O)Nc2cc(Cl)ccc2Cl)ccc1N1CCCC1	1%	-5%	18µM*	-3	14%	nt
NC(=O)c1ccc(-n2nnnc2SCC(=O)c2ccc(O)c(O)c2)cc1	-15%	-22%	?	-2	?	2%
c1cncc(-c2nc3ccccn3c2Nc2ccc3c(c2)OCCO3)c1	-6%	-2%	18%	-18	-1%	-5%
Oc1ccc(/C=N/N2CCN(c3ccccn3)CC2)cc1	-5%	-3%	11µM*	4	3%	nt
Cc1ccc2nc(-c3ccc(SCC(=O)N4CCc5ccccc54)nc3)[nH]c2c1	4%	-3%	-6%	-4	3.2µM*	4%
C/C=C\C1=C(CO)C(=O)[C@@H]2OC2C1=O (some centres not stated)	-18%[17.5 µM]	-2%[17.4 µM]	nt	nt	11%[12.8 µM]	nt
Cc1ccccc1N=C1NC(=O)CC(c2ccccc2)S1 (configuration not stated)	-5%	6%	11µM*	-5	-5%	1%
SMILES	GLA spleen mod	GAA spleen mod	GAA glycogen mod	GLA inh pH 4.5	N370S GC	GAA inhib
COc1cc(/C=N/Nc2ccc(C(=O)O)cc2)ccc1O	-1%	-4%	5.6µM*	-12[21.1 µM]	-20%	-10%
COc1ccc(-c2nc3cc(C)ccn3c2NCc2ccc3c(c2)OCO3)cc1	0%	-4%	?	3	5%	?
CC1CCCC(NC(=O)Nc2cccs2)C1C (configuration not stated)	2%	-8%	14µM*	4	9%	-22%
COc1ccc(CNC(=O)Nc2cccs2)cc1OC	5%	2%	10µM*	2	3%	-8%
COC(=O)c1cc(NCc2cccs2)ccc1N1CCOCC1	4%	8%	?	-8	1%	-9%
O=C(NNC(=S)NC1CCCCC1)c1ccc(Cl)s1	3%	-14%	50µM*	0	1%	?
COC(=O)C1=C[C@@H](C(=O)OC)C2C3=C(C(=O)[C@]2(CC(C)C)NC(=O)c2ccccc2)[C@H](C)n2c(=O)n(C)c(=O)n2[C@@H]3C1 (some centres not stated)	2%	-6%	nt	nt	4%	nt
CCOc1cc(/C=N/Nc2nn3cnnc3c3ccccc23)ccc1O	-1%	-1%	?	-4	-6%	nt
Cc1ccc(-c2nnc3c4ccccc4c(C)nn23)cc1NC(=O)CN1CCOCC1	6%	3%	1%	5	5%	-4%
OCc1ccc(-c2ccc(-c3ccc(CO)s3)o2)s1	?	17%	nt	?	?	nt
CC(=O)N1[C@H](Cc2ccccc2)C=C[C@]1(C)C(=O)O	4%	1%	nt	6	-4%	nt
COc1cc2c(c(OC)c1OC)-c1ccc(OC)c(=O)cc1[C@@H](NC=O)CC2	-1%	-8%	nt	nt	-5%	nt
C[C@@H]1CC2C3CCC4=CC(=O)C=CC4(C)[C@@]3(F)[C@@H](O)CC2(C)[C@@]1(O)C(=O)CO (some centres not stated)	1%	-6%	nt	-15	-1%	nt
CC12CCC(C(=O)NNc3ccc([N+](=O)[O-])cc3)(OC1=O)C2(C)C (configuration not stated)	-4%	-4%	?	-14	-16%	nt
COC(=O)c1c(-c2cccs2)csc1NC(=O)COc1ccccc1	nt	nt	-6%[76.3 µM]	nt	nt	nt
CC(=O)/C=C(\C)Nc1ccccc1O	-3%	-12%	25µM*	-1	-21%	nt
Cc1cc(C)cc(OCC(=O)Nc2nc3c(s2)CC(C(C)(C)C)CC3)c1 (configuration not stated)	nt	nt	-3%[76.3 µM]	nt	nt	nt
Oc1ccc(N2CCN(C(c3ccncc3)c3nnnn3C3CCCC3)CC2)cc1 (configuration not stated)	-6%	-11%	12µM*	0	-9%	-8%
